For 37 compounds, growth results are on record in PubChem BioAssay (NCI).

Structures are written as SMILES. About 83,000 compounds went through this panel and 20% of them were active in at least one assay; those are over-represented in the sample as a whole.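 Note: values are percent growth. 100 is the growth of untreated cells, values between 100 and 0 indicate rising inhibition; between -100 and 0 indicates cell death.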 Active and inactive are the calls of the source. The calls were made as follows: active = growth percent below 10; inactive = the rest.

For the first test, the system named is RPMI-8226 leukemia. Briefly: NCI-60 one-dose screen, 48 h (100 = growth as untreated, 0 = no growth, -100 = all killed). The settings on record: 1 µM.
Consider `CC/C(=C(/c1ccc(O)cc1)c1ccc(OCCN(C)C(=O)COCCOCCNC(=O)c2ccc3c(c2)CN([C@@H]2CCC(=O)NC2=O)C3=O)cc1)c1ccccc1`, for which the growth is 99.6% (inactive).

For the compound `CC/C(=C(/c1ccc(O)cc1)c1ccc(OCCN(C)C(=O)CCOCCNC(=O)Cc2ccc3c(c2)CN([C@@H]2CCC(=O)NC2=O)C3=O)cc1)c1ccccc1`, the growth was 88% (inactive).

For `CC/C(=C(/c1ccc(O)cc1)c1ccc(OCCN(C)C(=O)COCCOCCNC(=O)Cc2ccc3c(c2)CN([C@@H]2CCC(=O)NC2=O)C3=O)cc1)c1ccccc1`, the growth was 90.3% (inactive).

In the case of `CC/C(=C(\c1ccc(O)cc1)c1ccc(OCCNC)cc1)c1ccccc1`, the growth is 100% (inactive).

Take `CC/C(=C(\c1ccc(O)cc1)c1ccc(OCCN(C)C(=O)CCOCCNC(=O)c2ccc3c(c2)CN([C@@H]2CCC(=O)NC2=O)C3=O)cc1)c1ccccc1`: the growth is 99.1% (inactive).

`CC/C(=C(\c1ccc(O)cc1)c1ccc(OCCN(C)C(=O)COCCNC(=O)Cc2ccc3c(c2)CN([C@@H]2CCC(=O)NC2=O)C3=O)cc1)c1ccccc1`: the growth was 83.7% (inactive).

Still in this test, the particulars now being: 10 µM.
In the case of `CC/C(=C(/c1ccc(O)cc1)c1ccc(OCCN(C)C(=O)COCCOCCNC(=O)c2ccc3c(c2)CN([C@@H]2CCC(=O)NC2=O)C3=O)cc1)c1ccccc1`, the growth is 78.5% (inactive).

Consider `CC/C(=C(/c1ccc(O)cc1)c1ccc(OCCN(C)C(=O)CCOCCNC(=O)Cc2ccc3c(c2)CN([C@@H]2CCC(=O)NC2=O)C3=O)cc1)c1ccccc1`, for which the growth was 78.3% (inactive).

Turning to `CC/C(=C(/c1ccc(O)cc1)c1ccc(OCCN(C)C(=O)COCCOCCNC(=O)Cc2ccc3c(c2)CN([C@@H]2CCC(=O)NC2=O)C3=O)cc1)c1ccccc1`, the growth is 72% (inactive).

As for `CC/C(=C(\c1ccc(O)cc1)c1ccc(OCCNC)cc1)c1ccccc1`, the growth was 86.1% (inactive).

Consider `CC/C(=C(\c1ccc(O)cc1)c1ccc(OCCN(C)C(=O)CCOCCNC(=O)c2ccc3c(c2)CN([C@@H]2CCC(=O)NC2=O)C3=O)cc1)c1ccccc1`, for which the growth is 93.9% (inactive).

Take `CC/C(=C(\c1ccc(O)cc1)c1ccc(OCCN(C)C(=O)COCCNC(=O)Cc2ccc3c(c2)CN([C@@H]2CCC(=O)NC2=O)C3=O)cc1)c1ccccc1`: the growth was 51.8% (inactive).

Staying with this test, now noted: 10 µM unless noted.
Turning to `O=C(Nc1ccc(S(=O)(=O)N2CCCCC2)cc1)C(Cl)Cl`, the growth is 110% (inactive).

Regarding `O=C(c1ccc(Cl)cc1)C1[C@H](c2ccccc2Cl)[C@@H](c2ccccc2)NC12C(=O)Nc1ccccc12` (stereo partly drawn), the growth was -0.108% (active).

Take `O=C(c1ccc(O)cc1)C1[C@H](c2ccc(Cl)cc2)[C@@H](c2ccccc2)NC12C(=O)Nc1ccccc12` (stereo partly drawn): the growth is -3.39% (active).

With `Cc1ccc2nc(SCc3ccccc3F)n(-c3ccccc3)c(=O)c2c1`, the growth is 93.4% (inactive).

Consider `CCCCNc1ccc2c3c(cccc13)C(=O)N(NCC(O)COc1ccc3c(C)cc(=O)oc3c1)C2=O` (stereo not drawn), for which the growth is 69.3% (inactive).

As for `c1n[nH]cc1-c1nc2ccc3[nH]ncc3c2c2c1CC1(CC2)COC1`, the growth was 71.4% (inactive).

Regarding `CCN1CCN(Cc2ccc(C(=O)Nc3cccc(Nc4ccc5c(OC)cccc5n4)c3)cc2C(F)(F)F)CC1`, the growth is -34.8% (active).

Consider `O=C(NN1C(=O)/C(=C/C=C/c2ccc([N+](=O)[O-])o2)SC1=S)c1ccc([N+](=O)[O-])cc1`, for which the growth is -30.6% (active).

On to `C=CCn1c(O)c(N=Nc2nc(-c3cc4ccccc4oc3=O)cs2)c2ccccc21`, for which the growth is 106% (inactive).

Take `CCCCCCCCCCCCCCCCCC(=O)Nc1ccc(OC)cc1`: the growth is 99.6% (inactive).

Take `Cn1cc(-c2cc(N)n3nc(-c4c[nH]c5ccc(Cl)cc45)cc3n2)c2cc(Br)cnc21`: the growth was -43.6% (active).

`COC(=O)c1ccc(-c2c(-c3ccccc3)c(F)c3oc(C(=O)OC)c(N)c3c2-c2ccccc2)cc1`: the growth is 101% (inactive).

`COc1ccc(-c2nc3ccccc3n2CC(=O)N=Nc2c(O)[nH]c3ccc(Br)cc23)cc1`: the growth was 79.1% (inactive).

Regarding `O=C(N/N=C/c1c[nH]c2ccccc12)Nc1ccccc1Cl`, the growth was 7.68% (active).

Turning to `COc1ccc(CCC2NCCc3c(Br)c4c(c(OC)c32)OCO4)cc1` (stereo not drawn), the growth is 11% (inactive).

As for `CN(C)c1nc(NCCNS(=O)(=O)c2ccc(C(=O)/C=C/c3ccc(Cl)cc3)cc2)nc(N2CCOCC2)n1`, the growth is -22.8% (active).

`COc1ccccc1NC(=O)N/N=C/c1c[nH]c2ccccc12`: the growth is 13.5% (inactive).

Take `O=C1/C(=C/c2cnc(-c3ccccc3)s2)SC(=S)N1Cc1ccc2c(c1)OCO2`: the growth was 110% (inactive).

Regarding `N#CC1=C(c2cccs2)Nc2c(c(-c3ccccc3)nn2-c2ccccc2)C12C(=O)Nc1ccccc12` (stereo not drawn), the growth is 34.5% (inactive).

Regarding `COc1ccc2[nH]c(=O)cc(-n3ncc(C(=O)/C=C/c4cc(OC)c(OC)c(OC)c4)c3C)c2c1`, the growth was -45.2% (active).

Turning to `C[C@H](NC(=O)c1ccc2c(-c3ccc(C(F)(F)F)cc3)cccc2c1)c1ccccn1`, the growth is 21.4% (inactive).

Take `Cn1cc(Nc2ncnc(-c3ccc(N4CCCC4)c(C#N)c3)n2)cn1`: the growth is 83.9% (inactive).

Take `CCCCCCCCc1cccc(CC(=O)Nc2ccc(C)cc2C(=O)O)c1`: the growth was 25.4% [25 µM] (inactive).

`O=C1CCC(N2C(=O)c3cccc(NCCCCCC(=O)N4CCN(c5ccc6nc7c(nc6c5C(F)(F)F)C(=O)c5ncccc5C7=O)CC4)c3C2=O)C(=O)N1` (stereo not drawn): the growth was -0.232% (active).

Regarding `CN1C(=O)/C(=C\C(=O)c2cc3ccccc3oc2=O)c2ccccc21`, the growth is 62.3% (inactive).

As for `Cc1ccc2nc(NC(=O)Nc3cccc(Cl)c3)sc2c1`, the growth was 96.7% (inactive).

As to `O=C1Nc2ccccc2/C1=C\c1ccc(OCC(=O)c2ccc(Br)cc2)cc1`, the growth is 49.2% (inactive).

For `COc1ccc2[nH]cc(-c3cc(N)n4nc(-c5c[nH]c6ccccc56)cc4n3)c2c1`, the growth was -11.5% (active).

Turning to `Cn1cc(-c2cc(N)n3nc(-c4c[nH]c5ccc(Cl)cc45)cc3n2)c2cccnc21`, the growth was -17.8% (active).

In the case of `Cc1ccc(-c2cc(C(=O)N=Nc3c(O)[nH]c4ccc(F)cc34)c3ccccc3n2)cc1`, the growth is 103% (inactive).

As to `O=C(NN1C(=O)/C(=C/C=C/c2ccc([N+](=O)[O-])o2)SC1=S)c1ccncc1`, the growth was -28.4% (active).
